Drawing on PubChem BioAssay (EPA / NIEHS), this text covers AC50 and outcome for three compounds.

A word on the AC50: it is the concentration giving half of the maximal activity seen.

Conditions in all cases: mRNA level, 48 h; actives raise or lower the signal
Read-out in assay [1]: Glutathione S-Transferase (GSTA2), GSTA2 (gene 2939)
The assay is described as follows: LTEA_HepaRG_GSTA2: Life Technologies and Expression Analysis (LTEA) Assay for Glutathione S-Transferase (GSTA2) using HepaRG (AID 2283497). The essentials: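 Oxidative-stress marker GSTA2 is quantified by TaqMan qRT-PCR in HepaRG cultures treated 48 h across an eight-point range to 100 uM. Expression is normalized to endogenous controls and compared with 0.5% DMSO vehicle.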

Read-out in assay [2]: Glutamate-cysteine ligase catalytic (GCLC), GCLC (gene 2729)
As to the kind of experiment: LTEA_HepaRG_GCLC: Life Technologies and Expression Analysis (LTEA) Assay for Glutamate-cysteine ligase catalytic (GCLC) using HepaRG (AID 2283498). The essentials: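 Oxidative-stress marker GCLC is measured as mRNA change in human HepaRG liver cells after 48 h chemical treatment in 0.5% DMSO, eight concentrations from 100 uM. Activity is fitted bidirectionally against vehicle.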

Read-out in assay [3]: growth arrest and DNA damage 45 (GADD45G), GADD45G (gene 10912)
As to the kind of experiment: LTEA_HepaRG_GADD45G: Life Technologies and Expression Analysis (LTEA) Assay for growth arrest and DNA damage 45 (GADD45G) using HepaRG (AID 2283499). The essentials: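 Differentiated human HepaRG cells in serum-free induction medium were exposed for 48 h to 8 half-log concentrations up to 100 uM in 0.5% DMSO, in duplicate. GADD45G mRNA was measured by TaqMan qRT-PCR, normalised to ACTB, GAPDH and POLR2A, and fitted bidirectionally against DMSO.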

Read-out in assay [4]: Glutamate-cysteine ligase regulatory (GCLM), GCLM (gene 2730)
The assay is described as follows: LTEA_HepaRG_GCLM: Life Technologies and Expression Analysis (LTEA) Assay for Glutamate-cysteine ligase regulatory (GCLM) using HepaRG (AID 2283500). The essentials: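 HepaRG, 48 h dosing, 100 uM top, half-log x8, 0.5% DMSO vehicle. Readout: GCLM mRNA by TaqMan qRT-PCR, housekeeping-normalized (ACTB/GAPDH/POLR2A). Curves fit bidirectionally vs DMSO baseline.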

Read-out in assay [5]: Glutathione S-transferase M3 (GSTM3), GSTM3 (gene 2947)
The assay is described as follows: LTEA_HepaRG_GSTM3: Life Technologies and Expression Analysis (LTEA) Assay for Glutathione S-transferase M3 (GSTM3) using HepaRG (AID 2283501). Summed up:
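Differentiated HepaRG cells in serum-free induction medium were exposed in duplicate for 48 h to 8 half-log concentrations up to 100 uM in 0.5% DMSO. GSTM3 mRNA was measured by TaqMan qRT-PCR, normalized to ACTB/GAPDH/POLR2A, and fitted bidirectionally versus DMSO.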

Read-out in assay [6]: Heat shock 70 kDa protein 1 (HSPA1A), gene 3303
The assay is described as follows: LTEA_HepaRG_HSPA1A: Life Technologies and Expression Analysis (LTEA) Assay for Heat shock 70 kDa protein 1 (HSPA1A) using HepaRG (AID 2283502). Summed up:
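HepaRG, 48 h exposure, 8-pt half-log CRC from 100 uM in 0.5% DMSO, duplicates. Readout: TaqMan qRT-PCR of HSPA1A mRNA, housekeeping-normalized (ACTB/GAPDH/POLR2A). Bidirectional fit vs 0.5% DMSO baseline.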

Read-out in assay [7]: 3-Hydroxy-3-Methylglutaryl-CoA Synthase 2 (HMGCS2), HMGCS2 (gene 3158)
As to the kind of experiment: LTEA_HepaRG_HMGCS2: Life Technologies and Expression Analysis (LTEA) Assay for 3-Hydroxy-3-Methylglutaryl-CoA Synthase 2 (HMGCS2) using HepaRG (AID 2283504). Summed up: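 Differentiated human HepaRG cells were exposed in duplicate for 48 h in serum-free induction medium to eight concentrations (top 100 uM, half-log steps, 0.5% DMSO). HMGCS2 mRNA was quantified by TaqMan qRT-PCR, normalised to ACTB, GAPDH and POLR2A, then fitted bidirectionally against DMSO.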

Read-out in assay [8]: HGF (gene 3082)
The assay is described as follows: LTEA_HepaRG_HGF: Life Technologies and Expression Analysis (LTEA) Assay for Hepatocyte Growth Facto (HGF) using HepaRG (AID 2283505). The essentials:
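Differentiated human HepaRG cells in serum-free induction medium were exposed in duplicate for 48 h to eight concentrations (top 100 uM, half-log steps, 0.5% DMSO). HGF mRNA was quantified by qRT-PCR, normalized to ACTB, GAPDH and POLR2A.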

Read-out in assay [9]: Insulin Like Growth Factor 1 (IGF1), IGF1 (gene 3479)
As to the kind of experiment: LTEA_HepaRG_IGF1: Life Technologies and Expression Analysis (LTEA) Assay for Insulin Like Growth Factor 1 (IGF1) using HepaRG (AID 2283506). Summed up: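 qRT-PCR readout of IGF1 mRNA, normalized to three housekeeping genes, after 48 h chemical exposure of HepaRG cells. Concentrations: 8-point half-log series, top 100 uM, 0.5% DMSO vehicle. Gain or loss fitted against DMSO baseline.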

Read-out in assay [10]: Intercellular Adhesion Molecule 1 (ICAM1), ICAM1 (gene 3383)
The assay is described as follows: LTEA_HepaRG_ICAM1: Life Technologies and Expression Analysis (LTEA) Assay for Intercellular Adhesion Molecule 1 (ICAM1) using HepaRG (AID 2283507). The essentials:
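Differentiated HepaRG cells in serum-free induction medium were exposed in duplicate for 48 h to eight half-log concentrations up to 100 uM in 0.5% DMSO. Transcript levels were measured by qRT-PCR normalized to ACTB, GAPDH and POLR2A; bidirectional fits relative to DMSO.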

Read-out in assay [11]: Insulin-like growth factor-binding protein 1 (IGFBP1), IGFBP1 (gene 3484)
As to the kind of experiment: LTEA_HepaRG_IGFBP1: Life Technologies and Expression Analysis (LTEA) Assay for Insulin-like growth factor-binding protein 1 (IGFBP1) using HepaRG (AID 2283508). Summed up:
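Differentiated human HepaRG cells in serum-free induction medium were exposed in duplicate for 48 h to eight concentrations, top 100 uM with half-log dilutions, in 0.5% DMSO. Transcript levels came from qRT-PCR normalised to ACTB, GAPDH and POLR2A, fitted bidirectionally against DMSO.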

Read-out in assay [12]: Interleukin 6 (IL6), IL6 (gene 3569)
As to the kind of experiment: LTEA_HepaRG_IL6: Life Technologies and Expression Analysis (LTEA) Assay for Interleukin 6 (IL6) using HepaRG (AID 2283509). Summed up: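 Changes in IL6 mRNA, up or down relative to 0.5% DMSO controls, were derived from concentration-response curves in human HepaRG cells treated for 48 h at up to 100 uM, with ACTB, GAPDH and POLR2A as normalizers.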

Read-out in assay [13]: Interleukin 6 Receptor (IL6R), IL6R (gene 3570)
The assay is described as follows: LTEA_HepaRG_IL6R: Life Technologies and Expression Analysis (LTEA) Assay for Interleukin 6 Receptor (IL6R) using HepaRG (AID 2283510). The essentials:
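HepaRG, 48 h exposure, 8-pt half-log series, top 100 uM, 0.5% DMSO vehicle, duplicates. Read-out: TaqMan qRT-PCR of IL6R transcript, housekeeping-gene normalized. Gain or loss fitted relative to DMSO baseline.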

Read-out in assay [14]: Keratin 19 (KRT19), KRT19 (gene 3880)
As to the kind of experiment: LTEA_HepaRG_KRT19: Life Technologies and Expression Analysis (LTEA) Assay for Keratin 19 (KRT19) using HepaRG (AID 2283512). The essentials:
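Differentiated human HepaRG cells, plated 48 h, were exposed in duplicate for 48 h in serum-free induction medium to eight half-log concentrations up to 100 uM in 0.5% DMSO. KRT19 mRNA was quantified by qRT-PCR, normalized to ACTB, GAPDH and POLR2A, and fitted bidirectionally versus DMSO.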

Read-out in assay [15]: JUN Transcription Factor, JUN (gene 3725)
The assay is described as follows: LTEA_HepaRG_JUN: Life Technologies and Expression Analysis (LTEA) Assay for JUN Transcription Factor using HepaRG (AID 2283513). Summed up:
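HepaRG, 48 h exposure, 8-pt half-log series top 100 uM, 0.5% DMSO, duplicate. JUN mRNA by qRT-PCR (Fluidigm), housekeeping-normalized (ACTB/GAPDH/POLR2A); bidirectional curve fit vs DMSO baseline.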

Read-out in assay [16]: Lipase C (LIPC), LIPC (gene 3990)
As to the kind of experiment: LTEA_HepaRG_LIPC: Life Technologies and Expression Analysis (LTEA) Assay for Lipase C (LIPC) using HepaRG (AID 2283514). Summed up:
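In this multiplexed gene-expression screen, human HepaRG cultures received test chemicals for 48 h across eight concentrations with 100 uM highest, in duplicate. Values reflect LIPC mRNA induction or suppression versus DMSO vehicle, from normalized qRT-PCR.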

Read-out in assay [17]: Lipoprotein lipase (LPL), LPL (gene 4023)
The assay is described as follows: LTEA_HepaRG_LPL: Life Technologies and Expression Analysis (LTEA) Assay for Lipoprotein lipase (LPL) using HepaRG (AID 2283515). Summed up:
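Concentration-response testing used half-log steps from 100 uM in 0.5% DMSO on human HepaRG cells, 48 h, duplicate wells. Phenobarbital 1 mM served as induction control; LPL mRNA was normalized to ACTB, GAPDH, POLR2A.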

Read-out in assay [18]: MicroRNA 122 (MIR122), gene 406906
The assay is described as follows: LTEA_HepaRG_MIR122: Life Technologies and Expression Analysis (LTEA) Assay for MicroRNA 122 (MIR122) using HepaRG (AID 2283516). Also: the transcript read is the microRNA miR-122. The essentials:
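qRT-PCR read-out (TaqMan, Fluidigm array), normalized to three housekeeping genes; HepaRG cells dosed 48 h at 8 concentrations up to 100 uM in 0.5% DMSO, duplicate; gain or loss fitted against DMSO baseline.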

Read-out in assay [19]: Hypoxia-inducible factor 1-alpha (Homo sapiens) (UniProt Q16665)
As to the kind of experiment: LTEA_HepaRG_HIF1A: Life Technologies and Expression Analysis (LTEA) Assay for Hypoxia-inducible factor 1 (HIF1A) Trancription factor using HepaRG (AID 2283503). Summed up:
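Gain- or loss-of-signal HIF1A mRNA changes are fitted against a DMSO baseline. HepaRG cultures receive eight concentrations, highest 100 uM, for 48 h in serum-free induction medium with 0.5% DMSO.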

Read-out in assay [20]: Potassium channel subfamily K member 1 (KCNK1), KCNK1 (gene 3775)
As to the kind of experiment: LTEA_HepaRG_KCNK1: Life Technologies and Expression Analysis (LTEA) Assay for Potassium channel subfamily K member 1 (KCNK1) using HepaRG (AID 2283511). Summed up: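 Human HepaRG cultures receive test chemicals for 48 h in 0.5% DMSO, top concentration 100 uM with half-log dilutions. Induction or suppression of KCNK1 mRNA relative to DMSO is derived by bidirectional fitting of qRT-PCR data.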

The source made the active and inactive calls. The calls were made as follows: active = hit-call score of the fitted dose curve at least 0.9, where 1 is the maximum; inactive = score below 0.9.

Sequence of Hypoxia-inducible factor 1-alpha (Homo sapiens) (Q16665 whole entry, looked up): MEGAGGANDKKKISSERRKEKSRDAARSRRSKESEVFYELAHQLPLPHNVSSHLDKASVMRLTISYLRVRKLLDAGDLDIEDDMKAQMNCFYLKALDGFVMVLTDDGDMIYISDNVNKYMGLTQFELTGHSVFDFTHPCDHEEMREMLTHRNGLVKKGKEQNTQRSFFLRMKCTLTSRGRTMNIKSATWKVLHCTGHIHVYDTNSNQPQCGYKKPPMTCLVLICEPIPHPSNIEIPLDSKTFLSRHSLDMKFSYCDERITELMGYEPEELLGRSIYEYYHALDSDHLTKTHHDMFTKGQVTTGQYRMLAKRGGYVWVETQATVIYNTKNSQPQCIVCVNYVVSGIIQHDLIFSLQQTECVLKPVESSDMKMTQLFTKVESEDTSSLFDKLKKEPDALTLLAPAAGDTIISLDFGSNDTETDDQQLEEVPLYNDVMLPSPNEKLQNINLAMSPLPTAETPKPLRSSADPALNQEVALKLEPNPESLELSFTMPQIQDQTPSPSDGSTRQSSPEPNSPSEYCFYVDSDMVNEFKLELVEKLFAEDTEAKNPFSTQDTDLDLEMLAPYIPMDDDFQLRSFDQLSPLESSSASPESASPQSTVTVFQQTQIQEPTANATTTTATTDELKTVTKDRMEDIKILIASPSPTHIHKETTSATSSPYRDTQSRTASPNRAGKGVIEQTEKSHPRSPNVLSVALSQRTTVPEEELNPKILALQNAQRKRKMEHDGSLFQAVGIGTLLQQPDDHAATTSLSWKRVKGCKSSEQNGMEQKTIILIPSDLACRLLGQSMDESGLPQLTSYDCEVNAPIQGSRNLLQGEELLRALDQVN

Regarding `O=C1OC(c2ccc(O)cc2)(c2ccc(O)cc2)c2ccccc21`, the AC50 in assay [1] was 78.5 µM (active); in assay [2] it was 32 µM (active); in [5], 50 µM (active); in assay [6], 50 µM (active); in assay [7], 67.6 µM (active); in assay [8] it was 79.4 µM (active). Also, the half-maximal activity concentration (AC50) in [13] is 50 µM (active); in assay [16] it was 77.4 µM (active); in assay [17], 72.5 µM (active); in assay [18] it was 50 µM (active). In addition, the call in assay [3], in assay [4], in assay [9], in assay [10], in [11] and in assay [12] was inactive. For the same compound, the outcome in assay [14] and in [15] was inactive.

For `CO[C@@H]1COCC[C@@H]1N[C@@H]1CC[C@@](C(=O)N2CCc3ncc(C(F)(F)F)cc3C2)(C(C)C)C1`, the compound was called inactive in assay [1], in assay [2], in [3], in assay [4], in assay [6] and in assay [19]. The outcome in assay [7], in assay [8], in assay [9], in [10], in assay [11] and in assay [12] was inactive. Moreover, the compound was called inactive in assay [13], in [20], in assay [14], in assay [15], in [16] and in assay [17]. Further, in [18], the compound was classed as inactive.

As to `c1ccc2occc2c1`, the compound was classed as inactive in assay [1], in assay [2], in [3], in assay [4], in assay [5] and in assay [6]. Besides, the result in assay [19], in assay [7], in [8], in assay [9], in [10] and in assay [11] was inactive. For the same compound, the result in [12], in assay [13], in assay [20], in assay [14], in [15] and in [16] was inactive. The compound was called inactive in assay [17] and in assay [18].
